{"source": "PubChem BioAssay (EPA / NIEHS)", "note": "Records with an inconclusive call do not appear. Calls of active or inactive are those of the source. The calls were made as follows: active = hit-call score of the fitted dose curve at least 0.9, where 1 is the maximum; inconclusive = response in the unintended direction; inactive = score below 0.9.", "data": [{"biological_target": "Hepatocyte nuclear factor 4-alpha (Homo sapiens) (UniProt P41235)", "sequence (P41235 whole entry, looked up, the tested form may be a part)": "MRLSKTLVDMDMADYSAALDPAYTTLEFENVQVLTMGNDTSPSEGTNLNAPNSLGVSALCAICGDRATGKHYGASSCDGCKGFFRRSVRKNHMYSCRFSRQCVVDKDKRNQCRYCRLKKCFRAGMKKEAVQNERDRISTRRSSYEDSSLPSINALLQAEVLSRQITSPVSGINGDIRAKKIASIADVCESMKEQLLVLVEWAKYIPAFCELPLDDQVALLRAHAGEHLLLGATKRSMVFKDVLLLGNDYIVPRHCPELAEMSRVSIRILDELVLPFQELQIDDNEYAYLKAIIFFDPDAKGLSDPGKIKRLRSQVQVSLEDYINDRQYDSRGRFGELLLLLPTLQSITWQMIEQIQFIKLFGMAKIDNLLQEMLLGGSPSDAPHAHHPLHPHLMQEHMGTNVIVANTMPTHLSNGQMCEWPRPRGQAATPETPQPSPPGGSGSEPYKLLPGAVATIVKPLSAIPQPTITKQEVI", "assay": "ATG_HNF4a_TRANS: Attagene TRANS-FACTORIAL HepG2 Assay for human Hepatocyte Nuclear Factor 4 alpha (HNF4a) (AID 2282982)", "conditions": "HepG2 HNF4a transactivation reporter, mRNA readout", "procedure,_shortened": "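In this trans-factorial format, a chimeric HNF4a-GAL4 fusion drives a GAL4-UAS reporter in transfected HepG2 liver cells. After 24 h treatment, reporter mRNA induction is measured by RT-PCR with capillary electrophoresis, relative to DMSO.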", "values": [{"smiles": "COC(=O)/C=C/C(C)=C\\C=C\\C(C)=C\\C=C\\C=C(C)\\C=C\\C=C(C)\\C=C\\C(=O)O", "outcome": "inactive"}, {"smiles": "COc1cc(C)ccc1C(C)C", "outcome": "inactive"}, {"smiles": "Cc1cc(C)c(C)c(C)c1", "outcome": "inactive"}, {"smiles": "C=CC(=O)OCCOC(=O)C=C", "outcome": "inactive"}, {"smiles": "CCCc1ccc(OC)cc1", "outcome": "inactive"}, {"smiles": "O=C(O)c1cc2ccccc2nc1C(=O)O", "outcome": "inactive"}, {"smiles": "COC=O", "outcome": "inactive"}, {"smiles": "CC(C)(C)c1ccc(OC(=O)c2ccccc2O)cc1", "outcome": "inactive"}, {"smiles": "O=S(=O)(O)CC(O)CCl", "note": "(centres undefined)", "outcome": "inactive"}, {"smiles": "O=c1c2ccccc2nnn1CCl", "outcome": "inactive"}, {"smiles": "Cc1ccc(OC(=O)CC(C)C)cc1", "outcome": "inactive"}, {"smiles": "C1CN(SSN2CCOCC2)CCO1", "outcome": "inactive"}, {"smiles": "N#CCc1ccc(Cl)cc1Cl", "outcome": "inactive"}, {"smiles": "O=C1C(N(CO)C(=O)NCO)N(CO)C(=O)N1CO", "note": "(centres undefined)", "outcome": "inactive"}, {"smiles": "Cn1c(=O)[nH]c2ncn(C)c2c1=O", "outcome": "inactive"}, {"smiles": "CCCCCCCCc1ccc(Nc2ccc(CCCCCCCC)cc2)cc1", "outcome": "inactive"}, {"smiles": "O=c1n(CCO)c(=O)n(CCO)c(=O)n1CCO", "outcome": "inactive"}, {"smiles": "CO[Si](OC)(OC)c1ccccc1", "outcome": "inactive"}, {"smiles": "O=S1(=O)OC(c2ccc(O)cc2)(c2ccc(O)cc2)c2ccccc21", "outcome": "inactive"}, {"smiles": "O=C1CCCCCN1SSN1CCCCCC1=O", "outcome": "inactive"}, {"smiles": "CCCCCCCC(C)=O", "outcome": "inactive"}, {"smiles": "NC(=O)N=NC(N)=O", "outcome": "inactive"}, {"smiles": "C=CC(=O)NC(C)(C)CS(=O)(=O)O", "outcome": "inactive"}, {"smiles": "O=C(O)C(c1ccc(Cl)cc1)c1ccc(Cl)cc1", "outcome": "inactive"}, {"smiles": "CN1C(=O)N(C)C(O)C1O", "note": "(centres undefined)", "outcome": "inactive"}, {"smiles": "[Cl][In]([Cl])[Cl]", "outcome": "inactive"}, {"smiles": "S=C(NC1CCCCC1)NC1CCCCC1", "outcome": "inactive"}, {"smiles": "Cc1oncc1C(=O)Nc1ccc(C(F)(F)F)cc1", "outcome": "inactive"}, {"smiles": "OCCc1ccncc1", "outcome": "inactive"}, {"smiles": "CCOc1ccc(N)c([N+](=O)[O-])c1", "outcome": "inactive"}, {"smiles": "CC(=O)OCc1ccco1", "outcome": "inactive"}]}, {"system": "not listed separately", "assay": "ATG_M_06_TRANS: Attagene TRANS-FACTORIAL HepG2 Assay for M06 Transcription Factor (Internal Marker) (AID 2282983)", "conditions": "HepG2 Attagene TRANS M06 internal marker reporter", "procedure,_shortened": "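Background control endpoint: reporter mRNA from transiently transfected HepG2 after 24 h dosing, detected by RT-PCR with capillary electrophoresis fluorescence. Analysed for gain versus DMSO.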", "values": [{"smiles": "COC(=O)/C=C/C(C)=C\\C=C\\C(C)=C\\C=C\\C=C(C)\\C=C\\C=C(C)\\C=C\\C(=O)O", "outcome": "inactive"}, {"smiles": "CCCNC(=O)NS(=O)(=O)c1ccc(Cl)cc1", "outcome": "inactive"}, {"smiles": "COCC(C)N", "note": "(centres undefined)", "outcome": "inactive"}, {"smiles": "COc1cc(C)ccc1C(C)C", "outcome": "inactive"}, {"smiles": "Cc1cc(C)c(C)c(C)c1", "outcome": "inactive"}, {"smiles": "C=CC(=O)OCCOC(=O)C=C", "outcome": "inactive"}, {"smiles": "O=C(O)c1cc2ccccc2nc1C(=O)O", "outcome": "inactive"}, {"smiles": "COC=O", "outcome": "inactive"}, {"smiles": "CC(C)(C)c1ccc(OC(=O)c2ccccc2O)cc1", "outcome": "inactive"}, {"smiles": "Cc1ccc(N/N=c2\\c(=O)cc/c(=N/Nc3ccc(S(=O)(=O)O)cc3)c2=O)c(C)c1", "outcome": "inactive"}, {"smiles": "O=S(=O)(O)CC(O)CCl", "note": "(centres undefined)", "outcome": "inactive"}, {"smiles": "O=c1c2ccccc2nnn1CCl", "outcome": "inactive"}, {"smiles": "Cc1ccc(OC(=O)CC(C)C)cc1", "outcome": "inactive"}, {"smiles": "N#CCc1ccc(Cl)cc1Cl", "outcome": "inactive"}, {"smiles": "Cn1c(=O)[nH]c2ncn(C)c2c1=O", "outcome": "inactive"}, {"smiles": "CO[Si](OC)(OC)c1ccccc1", "outcome": "inactive"}, {"smiles": "O=S1(=O)OC(c2ccc(O)cc2)(c2ccc(O)cc2)c2ccccc21", "outcome": "inactive"}, {"smiles": "O=C1CCCCCN1SSN1CCCCCC1=O", "outcome": "inactive"}, {"smiles": "CCCCCCCC(C)=O", "outcome": "inactive"}, {"smiles": "NC(=O)N=NC(N)=O", "outcome": "inactive"}, {"smiles": "[Cl][In]([Cl])[Cl]", "outcome": "inactive"}, {"smiles": "Cc1oncc1C(=O)Nc1ccc(C(F)(F)F)cc1", "outcome": "inactive"}, {"smiles": "OCCc1ccncc1", "outcome": "inactive"}, {"smiles": "CCOc1ccc(N)c([N+](=O)[O-])c1", "outcome": "inactive"}, {"smiles": "CC(=O)OCc1ccco1", "outcome": "inactive"}]}, {"system": "not listed separately", "assay": "ATG_M_32_TRANS: Attagene TRANS-FACTORIAL HepG2 Assay for M32 Transcription Factor (Internal Marker) (AID 2282984)", "conditions": "HepG2 Attagene TRANS M32 internal marker reporter", "procedure,_shortened": "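After 24 h dosing of transfected HepG2 cells, total RNA was reverse-transcribed, reporter sequences PCR-amplified, 6-FAM labelled by primer extension and HpaI-digested before capillary electrophoresis. Signal increase over DMSO was fitted.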", "values": [{"smiles": "COC(=O)/C=C/C(C)=C\\C=C\\C(C)=C\\C=C\\C=C(C)\\C=C\\C=C(C)\\C=C\\C(=O)O", "outcome": "inactive"}, {"smiles": "CCCNC(=O)NS(=O)(=O)c1ccc(Cl)cc1", "outcome": "inactive"}, {"smiles": "COCC(C)N", "note": "(centres undefined)", "outcome": "inactive"}, {"smiles": "COc1cc(C)ccc1C(C)C", "outcome": "inactive"}, {"smiles": "Cc1cc(C)c(C)c(C)c1", "outcome": "inactive"}, {"smiles": "C=CC(=O)OCCOC(=O)C=C", "outcome": "inactive"}, {"smiles": "C=C[Si](OC(C)=O)(OC(C)=O)OC(C)=O", "outcome": "inactive"}, {"smiles": "COC=O", "outcome": "inactive"}, {"smiles": "Cc1ccc(N/N=c2\\c(=O)cc/c(=N/Nc3ccc(S(=O)(=O)O)cc3)c2=O)c(C)c1", "outcome": "inactive"}, {"smiles": "O=S(=O)(O)CC(O)CCl", "note": "(centres undefined)", "outcome": "inactive"}, {"smiles": "O=c1c2ccccc2nnn1CCl", "outcome": "inactive"}, {"smiles": "Cc1ccc(OC(=O)CC(C)C)cc1", "outcome": "inactive"}, {"smiles": "N#CCc1ccc(Cl)cc1Cl", "outcome": "inactive"}, {"smiles": "O=C1C(N(CO)C(=O)NCO)N(CO)C(=O)N1CO", "note": "(centres undefined)", "outcome": "inactive"}, {"smiles": "Cn1c(=O)[nH]c2ncn(C)c2c1=O", "outcome": "inactive"}, {"smiles": "O=c1n(CCO)c(=O)n(CCO)c(=O)n1CCO", "outcome": "inactive"}, {"smiles": "O=CC1CC1", "outcome": "inactive"}, {"smiles": "CO[Si](OC)(OC)c1ccccc1", "outcome": "inactive"}, {"smiles": "O=C1CCCCCN1SSN1CCCCCC1=O", "outcome": "inactive"}, {"smiles": "CCCCCCCC(C)=O", "outcome": "inactive"}, {"smiles": "C=CC(=O)NC(C)(C)CS(=O)(=O)O", "outcome": "inactive"}, {"smiles": "S=C(NC1CCCCC1)NC1CCCCC1", "outcome": "inactive"}, {"smiles": "Cc1oncc1C(=O)Nc1ccc(C(F)(F)F)cc1", "outcome": "inactive"}, {"smiles": "CC(=O)OCc1ccco1", "outcome": "inactive"}]}, {"biological_target": "Nuclear receptor subfamily 4 group A member 2 (Homo sapiens) (UniProt P43354)", "sequence (P43354 whole entry, looked up, the tested form may be a part)": "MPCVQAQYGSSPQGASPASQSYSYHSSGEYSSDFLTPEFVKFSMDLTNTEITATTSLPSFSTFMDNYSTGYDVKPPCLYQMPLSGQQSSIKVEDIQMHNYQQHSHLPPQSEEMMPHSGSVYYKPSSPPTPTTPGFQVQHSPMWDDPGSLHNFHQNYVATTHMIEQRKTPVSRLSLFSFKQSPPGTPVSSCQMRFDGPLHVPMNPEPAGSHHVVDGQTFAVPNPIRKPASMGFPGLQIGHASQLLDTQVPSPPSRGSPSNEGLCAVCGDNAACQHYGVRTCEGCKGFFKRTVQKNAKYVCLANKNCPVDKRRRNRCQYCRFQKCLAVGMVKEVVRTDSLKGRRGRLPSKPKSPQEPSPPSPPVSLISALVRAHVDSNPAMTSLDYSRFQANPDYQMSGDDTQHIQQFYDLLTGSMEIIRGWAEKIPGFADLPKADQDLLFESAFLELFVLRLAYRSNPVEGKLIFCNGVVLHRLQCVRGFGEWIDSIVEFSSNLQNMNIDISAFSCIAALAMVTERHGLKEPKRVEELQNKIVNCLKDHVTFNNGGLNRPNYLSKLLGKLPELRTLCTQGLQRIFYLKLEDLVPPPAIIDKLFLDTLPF", "assay": "ATG_NURR1_TRANS: Attagene TRANS-FACTORIAL HepG2 Assay for human Nuclear Receptor Related Protein 1 (NURR1) (AID 2282985)", "conditions": "HepG2 Attagene TRANS reporter, mRNA readout", "procedure,_shortened": "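Chimeric NR-Gal4 fusion activity measured in HepG2 after 24 h treatment. Reporter transcripts detected by RT-PCR and capillary electrophoresis fluorescence; positive-direction curve fitting against DMSO.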", "values": [{"smiles": "COC(=O)/C=C/C(C)=C\\C=C\\C(C)=C\\C=C\\C=C(C)\\C=C\\C=C(C)\\C=C\\C(=O)O", "outcome": "inactive"}, {"smiles": "COCC(C)N", "note": "(centres undefined)", "outcome": "inactive"}, {"smiles": "COc1cc(C)ccc1C(C)C", "outcome": "inactive"}, {"smiles": "Cc1cc(C)c(C)c(C)c1", "outcome": "inactive"}, {"smiles": "O=C(O)c1cc2ccccc2nc1C(=O)O", "outcome": "inactive"}, {"smiles": "CC(C)(C)c1ccc(OC(=O)c2ccccc2O)cc1", "outcome": "inactive"}, {"smiles": "Cc1ccc(N/N=c2\\c(=O)cc/c(=N/Nc3ccc(S(=O)(=O)O)cc3)c2=O)c(C)c1", "outcome": "inactive"}, {"smiles": "Cc1ccc(OC(=O)CC(C)C)cc1", "outcome": "inactive"}, {"smiles": "C1CN(SSN2CCOCC2)CCO1", "outcome": "inactive"}, {"smiles": "O=C1C(N(CO)C(=O)NCO)N(CO)C(=O)N1CO", "note": "(centres undefined)", "outcome": "inactive"}, {"smiles": "CCCCCCCCc1ccc(Nc2ccc(CCCCCCCC)cc2)cc1", "outcome": "inactive"}, {"smiles": "O=S1(=O)OC(c2ccc(O)cc2)(c2ccc(O)cc2)c2ccccc21", "outcome": "inactive"}, {"smiles": "O=C1CCCCCN1SSN1CCCCCC1=O", "outcome": "inactive"}, {"smiles": "NC(=O)N=NC(N)=O", "outcome": "inactive"}, {"smiles": "[Cl][In]([Cl])[Cl]", "outcome": "inactive"}, {"smiles": "S=C(NC1CCCCC1)NC1CCCCC1", "outcome": "inactive"}, {"smiles": "Cc1oncc1C(=O)Nc1ccc(C(F)(F)F)cc1", "outcome": "inactive"}, {"smiles": "CCOc1ccc(N)c([N+](=O)[O-])c1", "outcome": "inactive"}, {"smiles": "CCC(C)C=O", "note": "(centres undefined)", "outcome": "inactive"}]}]}
